Source: PubChem BioAssay
This is a sample that favours compounds with a hit; in the whole collection about 12% have one here.
G9a block: inhibitors of human histone lysine methyltransferase G9a | Q96KQ7 | G9a H3K9 monomethylation, AlphaScreen, 2 h | Potency, µM (titrated, usually from 102 µM), most hits filed as inhibitors | hit rate 8.8% among 350,000; further: nearly all actives have a fitted effect of over 75% in size
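AlphaScreen read-out: biotin-H3K9 peptide (500 nM) methylation by 20 nM enzyme with 20 uM SAM, 2 h at room temperature after 15 min compound preincubation; anti-monomethyl H3K9 antibody plus donor/acceptor beads, 10 min dark.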
BAZ2B block: BAZ2B (human) inhibition; Potency, µM (top dose mostly 114 µM), usual class: inhibitors; AID 504333; AlphaScreen BAZ2B-H3K14Ac peptide displacement; hit rate 4.4% among 360,000; further: nearly all actives have a fitted effect of over 60% in size
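In this displacement format the biotinylated H3(5-23) peptide acetylated at Lys14 serves as ligand at 50 nM, with BAZ2B at 50 nM in PBS pH 7.4 containing 0.01% Tween-20. Donor and acceptor beads are 10 ug/mL final.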
HP1b binding inh: blocks HP1-beta chromodomain binding to methylated histone tails | P83916 | AlphaScreen HP1-beta / biotin-H3K9me3 peptide binding | Potency, µM (top dose mostly 114 µM), actives largely listed as inhibitors | hit rate 0.56% among 390,000; further: nearly all actives have a fitted effect of over 70% in size
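AlphaScreen: HP1-beta (50 nM) preformed 30 min with biotin-H3(1-18)K9me3 peptide (50 nM) in PBS pH 7.4, 0.01% Tween-20. Compound added for 30 min at RT, then streptavidin donor/nickel chelate acceptor beads (10 ug/mL) for 30 min.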
JMJD2A Tudor inh: inhibitors of human JMJD2A Tudor domain; O75164; AlphaScreen JMJD2A-Tudor / H3K4me3 peptide binding; Potency, µM (highest dose often 114 µM), most hits filed as inhibitors; AID 504339; hit rate 4.4% among 390,000; further: nearly all actives have a fitted effect of over 50% in size
Sfp PPTase inh: Sfp phosphopantetheinyl transferase inhibition; Q9F4F7; Biochemical Sfp PPTase activity, qHTS; hit rate 3.5% among 310,000; Potency, µM, most hits filed as inhibitors;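 further: the enzyme is Sfp with the accession as filed and its product quenches rhodamine fluorescence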
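Compounds were incubated with enzyme (final 15 nM) for 15 min at room temperature before substrate addition started the reaction. Fluorescence at 525 nm excitation, 598 nm emission was recorded immediately and after 30 minutes.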
L3MBTL1 inh: L3MBTL1 (human) inhibition; AlphaScreen L3MBTL1–H3K9me1 peptide binding; Potency, µM (highest dose often 57.1 µM), usual class: inhibitors; hit rate 0.66% among 230,000; further: nearly all actives have a fitted effect of over 60% in size
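Displacement of a biotinylated histone H3(1-15) peptide monomethylated at Lys9 (75 nM) from L3MBTL1 (50 nM) was measured by AlphaScreen after a 30 min room-temperature compound incubation; cefsulodin titration served as intraplate control.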
Each line names hits and unclear results; the compound was inactive in the other large screens. The call rests on the fitted dose curve; in most records, active means well fitted curve in the direction sought with a large enough effect; inconclusive means small, poorly fitted or top-dose-only effect, or another doubt; inactive means no such curve, though single readings can be large; an effect the other way counts as inactive or inconclusive.

COc1cc2c(cc1[N+](=O)[O-])-c1ccccc1C2	none (no result: G9a block, BAZ2B block, Sfp PPTase inh, L3MBTL1 inh)
C[C@@]1(O)CCOC(=O)C1	none (no result: BAZ2B block, HP1b binding inh, JMJD2A Tudor inh, L3MBTL1 inh)
COc1ccc(Nc2nc(-c3ccccc3O)nc3ccccc23)cc1	none (no result: L3MBTL1 inh)
CCCCn1c(-c2ccsc2)nc2c1c(=O)[nH]c(=O)n2CCC	G9a block inconclusive, Sfp PPTase inh 35µM (no result: L3MBTL1 inh)
O=C1[C@@H]2[C@H]3C(=CC[C@@H]2C(=O)N1Cc1ccccc1)C1(OCCCO1)[C@H]1O[C@@H]1[C@H]3O	none (no result: G9a block, BAZ2B block, HP1b binding inh, JMJD2A Tudor inh, L3MBTL1 inh)
CC(C)(C)c1csc(NC(=O)c2cccs2)n1	G9a block inconclusive
O=C(COc1ccc(Cl)cc1[N+](=O)[O-])NC1CCCCC1	BAZ2B block inconclusive
CNCc1ccccc1Sc1cccc(O)c1	none
COc1ccc(NC(=O)CS(=O)(=O)c2ccc(Br)cc2)cc1	none (no result: L3MBTL1 inh)
CCOC(=O)C1=C(CSc2nc(-c3ccncc3)ccc2C#N)OC(N)=C(C#N)C1c1ccc(OC)cc1 (stereo not given)	G9a block 40µM, BAZ2B block inconclusive, JMJD2A Tudor inh inconclusive, Sfp PPTase inh inconclusive (no result: L3MBTL1 inh)
CC(=O)C1(O)C(C)CC2C3CCC4CC(O)CCC4(C)C3=CCC21C (stereo not given)	none
CCOC(=O)[C@@]12C[C@@H]1/C(=N/O)c1ccccc1O2	none (no result: G9a block, BAZ2B block, HP1b binding inh, JMJD2A Tudor inh, L3MBTL1 inh)
Cc1oc2c(cc(NS(=O)(=O)c3ccc4c5c(cccc35)C(=O)N4)c3ccccc32)c1C(=O)OC(C)C	G9a block 20µM
COc1ccc(NCC(=O)N/N=C/c2cc([N+](=O)[O-])ccc2N2CCCC2)cc1	G9a block 8.9µM, BAZ2B block inconclusive, HP1b binding inh inconclusive, JMJD2A Tudor inh inconclusive
COc1ccc(CN2CCN(C(=O)c3ccc4c(c3)CCC4)CC2)cc1OC	none (no result: G9a block, BAZ2B block, Sfp PPTase inh)
O=C1c2cc(CO)cc(O)c2C(=O)c2c(O[C@@H]3OC(CO)[C@@H](O)[C@@H](O)[C@@H]3O)cccc21 (stereo not given in full)	none (no result: G9a block, BAZ2B block, Sfp PPTase inh, L3MBTL1 inh)
COCc1nnc(NC(=O)CS(=O)(=O)c2ccc(C)cc2)s1	G9a block 50µM, JMJD2A Tudor inh inconclusive (no result: L3MBTL1 inh)
Cc1ccc(-c2ccc(/C=N/N3C(=O)C4C5C=CC(C6CC56)C4C3=O)o2)c([N+](=O)[O-])c1 (stereo not given)	G9a block 44.7µM, BAZ2B block inconclusive
COc1ccc(-c2nnc(SCC(=O)Nc3ccc(C)c(C)c3)s2)cc1	none (no result: Sfp PPTase inh, L3MBTL1 inh)
NS(=O)(=O)c1ccc(N/N=C/c2ccccc2Br)cc1	none
O=C(Nc1nnc(C2CC2)s1)c1cc2ccccc2o1	G9a block 14µM (no result: Sfp PPTase inh)
CC(=O)C(C(C)=O)c1c(Cl)c(O)c(O)c2c(C(=O)c3ccccc3)coc12	G9a block inconclusive, BAZ2B block 45µM, HP1b binding inh inconclusive, JMJD2A Tudor inh 63µM, Sfp PPTase inh 6.3µM
Oc1ccc(N=Nc2ccc3ccccc3c2)cc1	BAZ2B block 31.6µM, HP1b binding inh inconclusive, JMJD2A Tudor inh 44.7µM
COc1ccc(Cl)cc1NC(=O)CSc1nc(NS(=O)(=O)c2ccccc2)cc(=O)[nH]1	G9a block 71µM, JMJD2A Tudor inh inconclusive (no result: L3MBTL1 inh)
CCOC(=O)C1CCC(CN(Cc2ccc(Cl)cc2)S(=O)(=O)c2ccc(F)c(C(=O)Nc3cccc(F)c3)c2)CC1 (stereo not given)	none (no result: Sfp PPTase inh, L3MBTL1 inh)
Cc1cc(C)cc(C(=O)NC(CC(N)=O)c2ccc(NC3CCCC3)c([N+](=O)[O-])c2)c1 (stereo not given)	G9a block inconclusive
Cn1c(SCc2ccc(Cl)cc2)nnc1C1CC1	G9a block 32µM
COc1ccc(C(=O)N2CCC(O)(c3ccc(Cl)cc3)CC2)cc1OC	none (no result: G9a block, L3MBTL1 inh)
COC(=O)CN1C(=O)N(c2ccccc2)C(N(O)C(=O)Nc2ccccc2)C1(C)C (stereo not given)	G9a block 40µM, JMJD2A Tudor inh inconclusive
CC(=O)Oc1oc(-c2ccccc2)nc1C=Nc1ccc(N(C)C)cc1	none
O=C(Cc1ncc(C(F)(F)F)cc1Cl)NCc1ccco1	none
CCCNc1nc(C)c(C(C)=O)cc1C#N	BAZ2B block 50.1µM (no result: L3MBTL1 inh)
Oc1ccc(Nc2nc(-c3ccccc3O)nc3ccccc23)cc1	G9a block 50µM, BAZ2B block inconclusive, JMJD2A Tudor inh inconclusive (no result: L3MBTL1 inh)
Cc1ccccc1N1CC(c2nnc(NC(=O)c3ccco3)s2)CC1=O (stereo not given)	G9a block 8.9µM, BAZ2B block inconclusive (no result: Sfp PPTase inh, L3MBTL1 inh)
CC(=O)NC(c1ccccc1)c1c(O)ccc2ccccc12 (stereo not given)	G9a block 18µM, BAZ2B block 32µM
CCC(=O)Nc1ccc2nc3c(=O)[nH]c(=S)[nH]c3nc2c1	G9a block 31.6µM, BAZ2B block 50.1µM, HP1b binding inh inconclusive, JMJD2A Tudor inh 56.2µM (no result: L3MBTL1 inh)
CN(C)NC1=CC(=[N+]2CCCC2)CC(C)(C)C1	G9a block inconclusive (no result: L3MBTL1 inh)
NS(=O)(=O)c1ccc(NC(=O)COC(=O)c2cc(Cl)ccc2[N+](=O)[O-])cc1	none (no result: L3MBTL1 inh)
COc1ccc(CNC(=O)CNC(=O)CNS(=O)(=O)c2ccc(C)c(C)c2)cc1	none (no result: L3MBTL1 inh)
CCN1CCS/C1=C\C=C\C1=[N+](CC)CCS1	G9a block 3.2µM
COc1ccc(NC(=S)N/N=C/c2cccn2Cc2ccc(F)cc2Cl)cc1	G9a block 22µM, BAZ2B block 18µM, HP1b binding inh inconclusive, JMJD2A Tudor inh 28µM (no result: L3MBTL1 inh)
COc1cc(C2/C(=C(\O)c3ccc4c(c3)OCCO4)C(=O)C(=O)N2Cc2ccccc2)ccc1O (stereo not given)	BAZ2B block 50µM (no result: G9a block, L3MBTL1 inh)
CC(C)N1CCc2c(sc(NC(=O)CCc3ccccc3)c2C(N)=O)C1	G9a block 44.7µM, BAZ2B block inconclusive
CN1CCN(NC(=O)/C=C/c2cccc([N+](=O)[O-])c2)CC1	none (no result: L3MBTL1 inh)
COc1ccc(B(O)O)cc1	none (no result: G9a block, BAZ2B block, L3MBTL1 inh)
O=[N+]([O-])c1c(NCCO)cc(N2CCCCCC2)c2nonc12	none
CCn1c(O)c(C=Nc2ccccc2)oc1=S	G9a block 28µM, Sfp PPTase inh inconclusive
Cn1nnnc1SCc1csc(Nc2ccccc2)n1	G9a block inconclusive, Sfp PPTase inh 50µM
